In PubChem BioAssay AID504332 (National Center for Advancing Translational Sciences (NCATS), 2011) one finds Potency and activity, negative = inhibition data, which are given here for 86 compounds.

Among all 350,000 compounds or so, about 31,000 (8.9%) were called active. Inconclusive results (about 15%) are left out. The entries come from a sample that favours actives as a whole. Where a call stands in place of a potency, no number is given. Unmarked numbers belong to inactive results. Calls follow the shape of the dose curve; as a rule, active = well fitted inhibition curve with a large enough effect; inconclusive = small, poorly fitted or top-dose-only effect; inactive = no such curve, though single readings can be large or run the other way.
Potency is read from the fitted curve at half-maximal effect.

For the experiment, the target named is Histone-lysine N-methyltransferase EHMT2 (Homo sapiens) (UniProt Q96KQ7). In words: qHTS Assay for Inhibitors of Histone Lysine Methyltransferase G9a. Also: nearly all actives have a fitted effect of over 75% in size. As to conditions: G9a H3K9 monomethylation, AlphaScreen, 2 h; series mostly up to 59 µM. A digest of the protocol: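 Readings reflect AlphaScreen signal from monomethyl-H3K9 antibody detection. HMT at 20 nM; substrate b-H3K9 500 nM; cofactor SAM 20 uM; 2 h RT reaction; compounds tested as titrations in qHTS with 15 min preincubation.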
Sequence of Histone-lysine N-methyltransferase EHMT2 (Homo sapiens) (Q96KQ7 913-1193 limits assumed): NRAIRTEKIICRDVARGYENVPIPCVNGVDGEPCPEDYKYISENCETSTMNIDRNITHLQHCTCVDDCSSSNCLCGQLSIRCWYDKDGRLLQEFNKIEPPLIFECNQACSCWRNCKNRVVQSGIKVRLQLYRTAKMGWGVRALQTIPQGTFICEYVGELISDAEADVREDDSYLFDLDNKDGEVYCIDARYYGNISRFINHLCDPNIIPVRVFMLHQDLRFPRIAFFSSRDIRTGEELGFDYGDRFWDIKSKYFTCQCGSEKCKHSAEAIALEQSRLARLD
In general terms: In qHTS, concentration-response curves come from the screen itself.
On to `CCOC(=O)c1c(C)n(S(=O)(=O)c2ccc(C)cc2C)c2ccc(NS(=O)(=O)c3ccc(C)cc3C)cc12`, for which the Potency result was “inactive”.

For the compound `O=C(Nc1cccc(F)c1)NC1CCCCCCC1`, the activity, negative = inhibition is 76% [at 102 µM].

Turning to `CCCOC(=O)C1=C(C)NC2=C(C(=O)C(C(=O)OC)C(C)C2)C1c1ccc(N(C)C)cc1` (stereo unspecified), the Potency was 44.7 µM (active).

`CC(C)NC(=O)c1nn(-c2ccccc2F)nc1CO`: the Potency entry was “inactive”.

As for `CCC(c1nnnn1Cc1ccco1)N(Cc1cc2cc(OC)ccc2[nH]c1=O)C1CCCCC1` (stereo unspecified), the Potency was 3.16 µM (active).

`CC(CN1CCCCC1)c1ccccc1` (stereo unspecified): the Potency is 11.2 µM (active).

`Cc1ccc(S(=O)(=O)N(C)CC(=O)NCC(c2ccc(F)cc2)N2CCOCC2)cc1` (stereo unspecified): the activity, negative = inhibition was 19.1% [at 12.7 µM].

Regarding `Cc1ccc(S(=O)(=O)NNC(=O)/C=C/c2cccc(F)c2)cc1`, the Potency result was “inactive”.

With `COc1ccc(NS(=O)(=O)c2ccc(F)cc2F)cn1`, the activity, negative = inhibition was 9.65% [at 102 µM].

For `CCC(=O)Nc1sc(C(=O)N2CCCCC2)c(C)c1C#N`, the Potency result is “inactive”.

In the case of `CC(C)(CCl)C(=O)Nc1ccc(Sc2ccc(F)cc2)cc1`, the activity, negative = inhibition was -58.2% [at 2.33 µM].

`Cc1ccccc1CSCCNC(=O)C1CCN(S(=O)(=O)Cc2ccccc2)CC1`: the Potency result is “inactive”.

Turning to `COc1ccc(-n2nnc(-c3nsc(NC(=O)c4ccc(C)c(C)c4)n3)c2C)cc1Cl`, the Potency entry was “inactive”.

Take `O=C(C1CC(=O)N(C2CCCC2)C1)N1CCN(c2cccc(C(F)(F)F)c2)CC1` (stereo unspecified): the activity, negative = inhibition is -26.6% [at 102 µM].

In the case of `O=C(Nc1ccc(-c2nc3cc(NC(=O)c4ccccc4Cl)ccc3o2)cc1)c1ccccc1Cl`, the Potency entry was “inactive”.

Take `O=C(Nc1nc2ccc(F)cc2s1)c1nc(SCc2ccccc2F)ncc1Cl`: the Potency result was “inactive”.

As for `CC(C)(C)OC(=O)N/N=C/c1cn(-c2ccccc2)nc1-c1cccnc1`, the Potency result is “inactive”.

Take `CC(=O)c1c(C)n(S(=O)(=O)c2ccc(Cl)cc2)c2ccc(NS(=O)(=O)c3ccc(Cl)cc3)cc12`: the Potency entry is “inactive”.

As to `Cc1ccc(NC(=O)CSc2nc3c(c(=O)[nH]2)CN(Cc2ccc4c(c2)OCO4)CC3)cc1C`, the Potency entry was “inactive”.

Turning to `CCSc1ncc(Cl)c(C(=O)Nc2cc(C)ccc2C)n1`, the Potency result was “inactive”.

As to `O=C(/C=C(O)/C=C/c1ccc(O)cc1)/C=C/c1ccc(O)cc1`, the activity, negative = inhibition was 1.18% [at 0.501 µM].

With `Cc1ccc(OCC(=O)OCc2cc(=O)n3nc(C4CC4)sc3n2)cc1C`, the Potency result is “inactive”.

For `CCOC(=O)c1ccc(NC(=O)CC2C(=O)N(c3ccccc3)C(=O)N2Cc2cccs2)cc1` (stereo unspecified), the Potency entry is “inactive”.

With `Oc1ccc(C2Nc3cccc4cccc(c34)N2)cc1`, the Potency is 25.1 µM (active).

For `CCOc1cc(/C=C/c2nc3ccccc3c(=O)[nH]2)cc(Br)c1OC`, the Potency is 50.1 µM (active).

`CC1CN(c2cc(=O)n(Cc3ccc(F)cc3)c(=O)[nH]2)CC(C)O1` (stereo unspecified): the Potency result was “inactive”.

As to `COc1ncnc2c1N=C1CC(C)(C)CC(N)=C1S2`, the Potency is 3.16 µM (active).

`CC(C)(C)OC(=O)N1CCC(c2c(C(=O)Nc3ccc4c(c3)OCO4)cnn2-c2ccccc2)CC1`: the Potency entry is “inactive”.

Take `O=C(NCCCN1CCCC1=O)c1ccc(S(=O)(=O)Nc2ccccc2)cc1`: the Potency entry was “inactive”.

Turning to `COc1ccc(-n2c(=O)c3ccccc3n(Cc3ccccc3Cl)c2=O)cc1`, the Potency result is “inactive”.

Turning to `COc1ccc(N(C)C(=O)CCS(=O)(=O)c2cccc3nsnc23)cc1`, the Potency result was “inactive”.

For `CCOc1cc(N2CCOCC2)c(OCC)cc1NC(=O)COC(=O)[C@H](Cc1c[nH]c2ccccc12)NC(C)=O`, the Potency entry is “inactive”.

As to `COc1cc(OC)c(OC)cc1/C=C/c1nc2cc3ccccc3cc2c(=O)n1-c1ccc(F)c(Cl)c1`, the Potency result was “inactive”.

For the compound `CC(=O)N(c1ccc2oc(=O)sc2c1)S(=O)(=O)c1ccc(C)cc1`, the Potency is 25.1 µM (active).

On to `COCCN(C(=O)CSCc1ccc(C)cc1)c1c(N)n(CC(C)C)c(=O)[nH]c1=O`, for which the activity, negative = inhibition was 19% [at 12.7 µM].

As for `CCc1c(C)nc(N2CCN(Cc3ccccc3)CC2)[nH]c1=O`, the activity, negative = inhibition was -41.6% [at 12.7 µM].

Consider `O=C1Nc2ccc([N+](=O)[O-])cc2C1=Nc1cccc(CO)c1`, for which the activity, negative = inhibition was 5.69% [at 102 µM].

Regarding `COC(=O)c1ccc(COc2cc([N+](=O)[O-])cc3cccnc23)cc1`, the Potency result was “inactive”.

As for `Cc1ccc(NC(=O)CSc2nc3ccccc3c3nc(CCn4cncc4C)nn23)cc1F`, the Potency entry was “inactive”.

On to `COc1ccc(NC(=O)c2cnc(Nc3ccc(C)c(Cl)c3)c3ccccc23)cc1OC`, for which the Potency entry was “inactive”.

With `Cc1cccc(NC(=O)c2ccc(F)c(S(=O)(=O)N(C)C3CCCCC3)c2)c1`, the Potency result was “inactive”.

For `O=C(CSc1ncn[nH]1)Nc1nsc(-c2ccccc2)n1`, the Potency entry is “inactive”.

With `O=C1[C@@H]2C(Cc3ccc(O)cc3)NC3(C(=O)Nc4ccc(F)cc43)[C@@H]2C(=O)N1c1ccc(F)cc1` (stereo partly specified), the activity, negative = inhibition is -37.6% [at 12.7 µM].

As for `CCOC(=O)CN(Cc1ccc(OC)c(OC)c1)S(=O)(=O)c1ccc(OC)cc1`, the Potency result was “inactive”.

For `C[n+]1ccccc1C1CCCC/C1=N\Nc1ccc([N+](=O)[O-])cc1[N+](=O)[O-]` (stereo unspecified), the Potency was 2 µM (active).

For `CCOC(=O)c1ccc(N2C(=O)c3n[nH]c(-c4ccco4)c3C2c2ccc(O)cc2)cc1` (stereo unspecified), the Potency is 17.8 µM (active).

Regarding `COc1ccc(-c2noc(CSc3nc(C)cc(=O)[nH]3)n2)cc1OC`, the Potency entry is “inactive”.

Turning to `CC(=O)Nc1ccc(OCC(O)CN2CCN(c3ccccc3Cl)CC2)cc1` (stereo unspecified), the Potency result is “inactive”.

In the case of `O=C(N=C1SC2CS(=O)(=O)CC2N1c1cc(Cl)ccc1Cl)C1CC1` (stereo unspecified), the Potency entry is “inactive”.

As for `COc1ccc(NC(=O)CCC(=O)Nc2nnc(C3CCCCC3)s2)cc1`, the Potency result was “inactive”.

Turning to `O=C1C(c2[nH]c3ccccc3c2O)=Nc2ccccc21`, the Potency is 5.01 µM (active).

For the compound `O=C(CC(c1cccs1)N1Cc2ccccc2C1=O)Nc1ccc(F)c(F)c1` (stereo unspecified), the Potency result was “inactive”.

Regarding `Cc1c(Cl)cccc1NC(=O)C1CCCN(C(=O)c2cnn(-c3ccccc3)c2-n2cccc2)C1` (stereo unspecified), the Potency entry is “inactive”.

With `COc1ccc(N2CC(C(=O)NCCS(=O)(=O)N3CCN(c4ccccc4)CC3)CC2=O)cc1` (stereo unspecified), the Potency entry was “inactive”.

For `O=[N+]([O-])c1ccccc1/C=N/n1c(COc2ccccc2)n[nH]c1=S`, the Potency was 1 µM (active).

As for `COc1ccc(-c2noc(-c3ccc(N4CCN(c5ccccc5)CC4)c([N+](=O)[O-])c3)n2)cc1OC`, the Potency result is “inactive”.

For the compound `O=C1Nc2cc(C(=O)N3CCN(c4ccc(F)cc4)CC3)ccc2NC1CSCc1cccc(F)c1` (stereo unspecified), the Potency was 10 µM (active).

Turning to `CNc1ccc(NC(C)=O)cc1[N+](=O)[O-]`, the activity, negative = inhibition was -49.9% [at 102 µM].

With `COCCNC(=O)C(c1ccc(C)o1)N(Cc1ccccc1)C(=O)Cn1nnc2ccccc21` (stereo unspecified), the Potency entry is “inactive”.

Consider `Cc1ccc(-c2nc3cccc(C)n3c2Nc2ccc3c(c2)OCCO3)cc1`, for which the Potency was 12.6 µM (active).

With `CCCN(CCC)C(=O)C(Cc1ccccc1)NS(=O)(=O)c1ccc2c(c1)c(=O)n(C)c(=O)n2C` (stereo unspecified), the Potency entry was “inactive”.

With `O=C(CSc1nnc(-c2ccncc2)n1-c1ccccc1)Nc1ccc(Cl)c(Cl)c1`, the Potency result is “inactive”.

Take `COc1ccc(CNC(=O)CSc2n[nH]c(-c3ccc(F)cc3)n2)cc1`: the Potency result is “inactive”.

Take `O=C(Nc1ccc(F)cc1)c1cc2c(s1)CCCC2`: the activity, negative = inhibition is 45% [at 102 µM].

Regarding `Cc1ccc(S(=O)(=O)N2CCN(C(=O)Cc3sc(C)nc3-c3ccc(F)cc3)CC2)c(C)c1`, the Potency entry is “inactive”.

As to `CC1CCC2CCCCC2N1C(=O)c1cc([N+](=O)[O-])cc([N+](=O)[O-])c1` (stereo unspecified), the Potency is 44.7 µM (active).

With `Cc1cccc(NC(=O)CSc2nnc(CNC(=O)c3cccc(C)c3)n2-c2ccccc2)c1`, the Potency entry is “inactive”.

Take `C/C(=N/NC(=O)c1ccc(Br)o1)c1ccc(C)o1`: the Potency entry is “inactive”.

Take `O=C(CSc1nnc(CNC(=O)c2ccccc2)n1-c1ccc(F)cc1)Nc1ccccc1F`: the Potency entry is “inactive”.

For the compound `Cc1cc(C(=O)NNC(=O)c2ccccc2O)c(C)o1`, the activity, negative = inhibition is 72.2% [at 12.7 µM].

Consider `Cc1nn(Cc2ccc(F)cc2)c(C)c1NC(=O)c1cc(CC(C)C)on1`, for which the Potency entry is “inactive”.

Regarding `O=C(Nc1nnc(-c2ccccc2)o1)c1cc(-c2cccs2)nc2ccccc12`, the Potency was 39.8 µM (active).

On to `CC1CCCN(CCOCCOc2ccccc2-c2ccccc2)C1` (stereo unspecified), for which the Potency was 10 µM (active).

Consider `COc1ccccc1CNC(=O)CS(=O)(=O)c1cccc2nsnc12`, for which the Potency result is “inactive”.

In the case of `Cc1ccc(-c2nn(CCC(=O)Nc3ccc(Cl)c(Cl)c3)c(=O)c3ccccc23)cc1`, the Potency entry was “inactive”.

For the compound `O=C(CSc1nc2ccccc2nc1Cc1ccccc1)N1CCCCC1`, the Potency entry was “inactive”.

On to `O=C(Nc1ccc(N2CCCC2=O)cc1)c1cncc(Br)c1`, for which the Potency entry is “inactive”.

For `COc1ccccc1N1CCN(C(CNC(=O)C(=O)NCc2ccc(C)cc2)c2cccnc2)CC1` (stereo unspecified), the Potency result is “inactive”.

For `O=C(NC1CCCC1)C(c1ccco1)N(C(=O)c1ccco1)c1ccc(F)cc1` (stereo unspecified), the Potency result was “inactive”.

Regarding `Cc1ccc(C(=O)NCCc2nnc(SCC(=O)Nc3cccc(C(=O)O)c3)n2C)cc1`, the activity, negative = inhibition was 10.2% [at 0.501 µM].

Regarding `COc1ccc(NC(=O)CSc2nc(C)cs2)cc1`, the Potency result was “inactive”.

As for `CCOc1c(CNCc2ccc(C(=O)O)cc2)cccc1OC`, the Potency result was “inactive”.

`Cc1ccn2c(=O)c(NC(=O)c3cccc4ccccc34)c(C)nc2c1`: the activity, negative = inhibition is 2.02% [at 102 µM].

On to `Oc1ccc(N2CCN(C(=S)NCc3ccccc3)CC2)cc1`, for which the Potency is 10 µM (active).

For the compound `COc1cc(OC)cc(C(=O)NCC(=O)N2CCCCCCC2)c1`, the activity, negative = inhibition is 12.1% [at 12.7 µM].

Take `Cc1cc([N+](=O)[O-])ccc1NC(=O)c1ccc(NC(=O)C(C)C)cc1`: the activity, negative = inhibition was -4.16% [at 102 µM].
